{"source": "PubChem BioAssay AID1508622", "about": "(National Center for Advancing Translational Sciences (NCATS), 2021)", "note": "Calls of active or inactive are those of the source. A call without a number means that no potency is given here. Calls come from the whole dose curve; as a rule, active = well fitted activation curve with a large enough effect; inconclusive = small, poorly fitted or top-dose-only effect; inactive = no such curve, though single readings can be large or run the other way. Potency is the fitted concentration of half-maximal effect.", "data": [{"assay": "Confirmatory qHTS for Identification of Small Molecule Activators of Huntingtin-Antisense Promoter Activity", "conditions": "HEK293 HTT-AS promoter firefly luciferase reporter, 24 h; series mostly up to 57.5 µM", "in_short": "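Plated reporter HEK293 cells (24 h) received library compounds at up to 57.5 uM final or 50 uM PTC124, incubated 24 h at 37C; firefly luciferase luminescence was then recorded with Dual-Glo reagent.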", "values": [{"smiles": "CN(C)c1ccc(C(=O)Nc2sc(Nc3ccccc3)nc2C(N)=O)cc1", "Potency": "inactive"}, {"smiles": "COc1ccc2nc(N3CCN(C(=O)CS(=O)(=O)c4ccc(C)cc4)CC3)sc2c1", "Potency": "inactive"}, {"smiles": "CCOc1ccccc1CNC(=O)C(CC)n1nc(C)c2c(C)n(-c3ccccc3)nc2c1=O", "note": "(centres undefined)", "Potency": "inactive"}, {"smiles": "CCC(=O)N1CCc2cc(S(=O)(=O)NCCC(=O)Nc3ccc(CC)cc3)ccc21", "Potency": "inactive"}, {"smiles": "CCOC(=O)c1ccc(C#Cc2ccc3c(c2)C(C)(C)CCS3)nc1", "Potency": "inactive"}, {"smiles": "O=C(Nc1ccc(Br)cc1)c1ccc(F)c(S(=O)(=O)NC2CCCCCC2)c1", "Potency": "inactive"}, {"smiles": "CCOc1ccc(NC(=O)c2ccc(F)c(S(=O)(=O)NCc3ccc4c(c3)OCO4)c2)cc1", "Potency": "inactive"}, {"smiles": "CCOc1ccc(C2=C(C(=O)CC)Sc3nncn3N2C(=O)CC)cc1", "Potency": "inactive"}, {"smiles": "CCOC(=O)c1cnc2ccc(OCC)cc2c1Nc1ccc(OCc2ccccc2Cl)cc1", "Potency": "inactive"}, {"smiles": "O=C(C=Cc1ccc(O)cc1)c1ccc(O)cc1O", "Potency": "inactive"}, {"smiles": "COc1ccc(OC(C)C(=O)NCc2nc(-c3ccc(Cl)cc3)no2)cc1", "note": "(centres undefined)", "Potency": "inactive"}, {"smiles": "O=S(=O)(Nc1ccc(F)c(C(F)(F)F)c1)c1ccc(N2CCCCS2(=O)=O)cc1", "Potency": "inactive"}, {"smiles": "CCCN(C(=O)COc1cc(=O)n(CC)c2ccccc12)c1ccc(C(C)C)cc1", "Potency": "inactive"}, {"smiles": "CCCOc1cccc(NC(=O)c2c(-c3ccccc3Cl)noc2C)c1", "Potency": "inactive"}, {"smiles": "O=C(Nc1ccc(Cl)c(Cl)c1)N(Cc1c[nH]c2ccccc12)C1CCCCC1", "Potency": "2.39 µM (active)"}, {"smiles": "Cc1ccc(NC(=O)c2ccc(C)c(S(=O)(=O)N3CCCCCC3)c2)cc1", "Potency": "inactive"}, {"smiles": "FC(F)(F)c1cccc(N2CCN(c3nc4ccccc4n4cnnc34)CC2)c1", "Potency": "inactive"}, {"smiles": "Cc1ccc(NC(=O)c2ccc(F)c(S(=O)(=O)N3CCc4ccccc4C3)c2)cc1F", "Potency": "inactive"}, {"smiles": "CCS(=O)(=O)c1ncc(Cl)c(C(=O)N(Cc2ccccc2)c2ccc(OC)cc2)n1", "Potency": "inactive"}, {"smiles": "Cn1cnc(=N)c2[nH]cnc21", "Potency": "inactive"}, {"smiles": "Cn1c(=O)n(C)c2cc(NS(=O)(=O)c3ccc(F)cc3)ccc21", "Potency": "inactive"}, {"smiles": "CCc1c(C)sc2c1CCN(C(=O)Nc1ccc(F)c(Cl)c1)C2c1ccc(F)cc1", "note": "(centres undefined)", "Potency": "inactive"}, {"smiles": "Cc1nc2nncn2c(NCc2ccc(Cl)cc2)c1C", "Potency": "inactive"}, {"smiles": "O=C(Nc1ccc(OC(F)(F)F)cc1)C(NS(=O)(=O)c1cccc2nsnc12)c1ccccc1", "note": "(centres undefined)", "Potency": "inactive"}, {"smiles": "Cc1ccc(Cl)cc1N1CCN(C(=O)CCS(=O)(=O)c2ccc3c(c2)oc(=O)n3C)CC1", "Potency": "inactive"}, {"smiles": "CCOc1ccc(OC(=O)c2c(-c3ccccc3Cl)noc2C)cc1", "Potency": "inactive"}, {"smiles": "CCOCc1cc(CN2CCN(c3ccccc3OC)CC2)c(O)c2ncccc12", "Potency": "inactive"}, {"smiles": "Cc1ccc(C)c(N2CCN(C(=O)Cn3cnc4nc5c(cc4c3=O)CCCC5)CC2)c1", "Potency": "inactive"}, {"smiles": "O=C(CSc1nc(-c2ccc(F)cc2)[nH]c1-c1ccc(F)cc1)Nc1ccc2c(c1)OCCO2", "Potency": "inactive"}, {"smiles": "COc1ccccc1C(=O)NCCSc1c(C)[nH]c2ccccc12", "Potency": "inactive"}, {"smiles": "O=C(Nc1ccc(F)cc1F)c1ccc2c(c1)CCN2S(=O)(=O)c1ccc(Cl)cc1", "Potency": "inactive"}, {"smiles": "COCCn1c2c([n+](Cc3cnccn3)c1C)C(=O)c1ccccc1C2=O", "Potency": "inactive"}, {"smiles": "CC1Cc2cc(S(=O)(=O)NCc3ccc(F)cc3)ccc2N1C(=O)C1CCC1", "note": "(centres undefined)", "Potency": "inactive"}, {"smiles": "Cc1cc(NC(=O)CCc2nc3cccnc3n2-c2ccccc2)ccc1Br", "Potency": "inactive"}, {"smiles": "Cc1cccc(-c2nc3scc(CCNS(=O)(=O)c4ccc(Oc5ccccc5)cc4)n3n2)c1", "Potency": "inactive"}, {"smiles": "Cc1cccc(N2CCN(C(=O)c3ccc(NC(=O)c4nsc5ccccc45)cc3)CC2C)c1", "note": "(centres undefined)", "Potency": "0.338 µM (active)"}, {"smiles": "COc1ccc(C)cc1NC(=O)CN1CCCN(S(=O)(=O)c2ccc(Br)cc2)CC1", "Potency": "inactive"}, {"smiles": "CC(C)c1ccc(Nc2c(-c3ccccn3)nc3ccccn23)cc1", "Potency": "inactive"}, {"smiles": "O=C(Nc1cc(Cl)cc(Cl)c1)c1ccc(F)c(S(=O)(=O)N2CCCC2)c1", "Potency": "inactive"}]}]}
